# Measurements reported in PubChem BioAssay (NCI).
# Compounds without any hit were thinned out: in the full panel of roughly 83,000, 20% have a hit.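 Values shown are percent growth following 48 h exposure of cells in 96-well plates to a single concentration of compound; below 10 was considered active.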 Unmarked numbers belong to inactive results. The source made the active and inactive calls.
# Columns and labels:
# Test in all cases: NCI-60 one-dose screen, 48 h (100 = growth as untreated, 0 = no growth, -100 = all killed)
# [1] = system: SN12C renal; settings: 10 µM unless noted
# [2] = system: UO-31 renal; settings: 10 µM unless noted
# [3] = system: ACHN renal; settings: 10 µM unless noted
# [4] = system: CAKI-1 renal; settings: 10 µM unless noted
# [5] = system: A498 renal; settings: 10 µM
# [6] = system: HL-60(TB) leukemia; settings: 10 µM unless noted
# [7] = system: CCRF-CEM leukemia; settings: 10 µM unless noted
# [8] = system: TK-10 renal; settings: 10 µM unless noted
# [9] = system: EKVX NSCLC; settings: 10 µM unless noted
Structure (SMILES),growth [1],growth [2],growth [3],growth [4],growth [5],growth [6],growth [7],growth [8],growth [9]
O=C([O][Hg][c]1ccccc1)c1ccccc1,-85.4% (active),-92.2% (active),-90.5% (active),-89.3% (active),40.7%,-53.5% (active),-33.8% (active),,
C=CC12CCN(CC1)C(C(O)c1ccnc3ccc(OC)cc13)C2 (stereo unspecified),83.5%,48.3%,80.4%,69.8%,56.9%,60.7%,75.8%,88.4%,
CC(=O)C(c1c(O)c2ccccc2oc1=O)c1cc(=O)oc2c1ccc1ccccc12 (stereo unspecified),87.1%,80.3%,101%,,79.8%,96.9%,94.5%,116%,92.1%
NC(=O)c1c(Br)n(C2OC(CO)C(O)C2O)c2ncnc(N)c12 (stereo unspecified),13.4%,1.86% (active),12.1%,,-29.9% (active),-37.2% (active),-34.4% (active),30.4%,-2.28% (active)
CC(C)(C)N1CC1C#N (stereo unspecified),103%,92.1%,101%,92.6%,105%,98.3%,101%,98%,
COc1ccc(-n2c(C)nc3cc(OC)c(OC)cc3c2=O)cc1OC,105%,94.4%,109%,,95.8%,100%,98.1%,102%,
CN(C)C(=O)Oc1ccc(Br)cc1,,85.1%,,95.5%,117%,,89.7%,99.8%,
C/C(=C\c1ccn(-c2ccc(N)c(F)c2)n1)[C@@H]1C[C@@H]2O[C@]2(C)CCC[C@H](C)[C@H](O)[C@@H](C)C(=O)C(C)(C)[C@@H](O)CC(=O)O1,35.7%,36.9%,44.6%,37.5%,13%,5.44% (active),12.1%,,
CC(C)CCC1(CCCl)C(=O)NC(=O)NC1=O,95.6%,91%,102%,94.6%,89.4%,108%,95.3%,100%,
O=C(CCl)c1ccc([N+](=O)[O-])o1,-38.1% (active),-8.81% (active),-40.6% (active),,101%,-68.9% (active),-74.9% (active),-39.4% (active),96.2%
CC1=C(CCCOC(=O)[C@H](N)CC(C)C)C2=C(C)C3(CC3)[C@@](C)(O)C(=O)C2=C1,29.3%,-42.1% (active),-43% (active),,-74.2% (active),52.3%,80%,-19% (active),35.2%
COP(=O)(OC)C(O)c1ccc(Cl)cc1 (stereo unspecified),108%,83.3%,,,98.5%,98.9%,112%,96.5%,
O=C([O][Hg][CH2]C1COCC([CH2][Hg][O]C(=O)c2ccccc2)O1)c1ccccc1 (stereo unspecified),,-12.1% (active),70.6%,,114%,23.1%,-10.3% (active),38.1%,103%
CC(C)[C@]12O[C@H]1[C@@H]1O[C@]13[C@]1(O[C@H]1C[C@H]1c4c(C(=O)c5ccccc5)oc(OC(=O)c5ccccc5)c4CC[C@@]13C)[C@@H]2O,23.7%,7.34% (active),,,-49.4% (active),-46% (active),-32.5% (active),44%,-17.2% (active)
COC(=O)[C@H](Cc1c[nH]c2ccccc12)NC(=O)[C@@H](OC)[C@@H]1Cc2cc3cc(OC4CC(OC5CC(O)C(O)C(C)O5)C(O)C(C)O4)c(C)c(O)c3c(O)c2C(=O)[C@H]1OC1CC(OC2CC(OC3CC(C)(O)C(O)C(C)O3)C(O)C(C)O2)C(O)C(C)O1 (stereo partly specified),10.6%,-6.63% (active),0.567% (active),,-52.8% (active),-8.66% (active),5.66% (active),8.12% (active),3.61% (active)
C[C@]12CC[C@@H]3c4ccc(Oc5nc(N6CC6)nc(N6CC6)n5)cc4CC[C@H]3[C@@H]1CCC2=O,,28.6%,16.3%,10.9%,-18.5% (active),-35.6% (active),3.37% (active),59.6%,
OCCCCCNC1CCCCC1,105%,87.5%,94.1%,,105%,91.7%,,86.5%,
CC(=O)O[C@H](C[C@H](C(C)C)N(C)C(=O)[C@@H](NC(=O)[C@H]1CCCCN1C)C(C)C)c1nc(C(=O)N[C@@H](Cc2ccccc2)C[C@H](C)C(=O)O)c(C(C)C)s1,16.6%,41.5%,27.3%,,-8.17% (active),-41.4% (active),3.84% (active),61.6%,39.3%
C=CC[n+]1ccc(-c2cc[n+](CC=C)cc2)cc1,103%,95%,103%,94.2%,100%,93.3%,84.7%,126%,
CC1=C(O)[C@@](C)(CCCCC[C@H](C)CCCCc2ccc(O)cc2)OOC1=O,88.5%,68.8%,,80.6%,119%,84.4%,,129%,95.4%
CC[C@H](C)[C@H](NC(=O)[C@H]1CCCCN1C)C(=O)N(C)[C@H](CCc1nc(C(=O)N[C@@H](Cc2ccccc2)C[C@H](C)C(=O)OC)cs1)C(C)C,28.9%,43.5%,,,-2.22% (active),-21.2% (active),12.8%,54.3%,47.3%
CC(=O)OCC1O[C@@H]([S-])C(OC(C)=O)[C@H](OC(C)=O)[C@@H]1OC(C)=O.[Au+].c1ccc(CN2[CH-]N(Cc3ccccc3)C(c3ccccc3)=C2c2ccccc2)cc1,23.6%,45%,30.1%,,42.1%,,7.57% (active),,
COc1ccc(S(=O)(=O)Nc2c(/C=C\c3cc(OC)c(OC)c(OC)c3)ccc(OC)c2O)cc1OC,31%,49.3%,29.6%,22.8%,,4.28% (active),12%,,
COc1ccc2c(c1)c(-c1nc(-c3c[nH]c4ncccc34)cs1)cn2CCN1CCOCC1,43.6%,15.4%,36.5%,,71.7%,61%,41.6%,42.3%,37.1%
CC(=O)O[C@H](C[C@H](C(C)C)N(C)C(=O)[C@@H](NC(=O)[C@H]1CCCCN1C)C(C)C)c1nc(C(=O)NC2CCC(C(=O)O)CC2)cs1 (stereo partly specified),13.4%,76.4%,86.8%,,35.8%,-22.2% (active),12.8%,73.8%,57.8%
O=C1NC(=O)C(=Cc2ccc(OCCCCC3CCCCC3)c(Cl)c2)C(=O)N1,77.3%,81.2%,104%,,82.7%,92.8%,90.1%,94.1%,95.9%
COc1ccc(C(=O)c2sc3nc4c(cc3c2N)N2CCC4CC2)cc1OC,93.4%,52.8%,81.8%,79.7%,116%,94.5%,74.7%,,
Nc1ccc(-c2nc3cc(F)ccc3[se]2)cc1F,83%,38.5%,30.3%,,13.5%,64.9%,44.8%,43.6%,49.2%
N#Cc1c(Br)n(C2OC(CO)C(O)C2O)c2ncnc(N)c12 (stereo unspecified),60.3%,42.3%,78.4%,,-16.3% (active),-33.7% (active),8.19% (active),115%,95.7%
